A selection: hits, their analogues and other compounds. The true share with any hit is near 1.2%.
GLS inh: glutaminase GLS (human) inhibition. O94925. GLS enzymatic activity, qHTS titration. Potency, µM (titrated, usually from 45.5 µM), for inactives: at the highest dose activity change, negative = inhibition, actives largely listed as inhibitors. 0.21% of 410,000 active. AID 624170
Target sequence (O94925 whole entry, looked up): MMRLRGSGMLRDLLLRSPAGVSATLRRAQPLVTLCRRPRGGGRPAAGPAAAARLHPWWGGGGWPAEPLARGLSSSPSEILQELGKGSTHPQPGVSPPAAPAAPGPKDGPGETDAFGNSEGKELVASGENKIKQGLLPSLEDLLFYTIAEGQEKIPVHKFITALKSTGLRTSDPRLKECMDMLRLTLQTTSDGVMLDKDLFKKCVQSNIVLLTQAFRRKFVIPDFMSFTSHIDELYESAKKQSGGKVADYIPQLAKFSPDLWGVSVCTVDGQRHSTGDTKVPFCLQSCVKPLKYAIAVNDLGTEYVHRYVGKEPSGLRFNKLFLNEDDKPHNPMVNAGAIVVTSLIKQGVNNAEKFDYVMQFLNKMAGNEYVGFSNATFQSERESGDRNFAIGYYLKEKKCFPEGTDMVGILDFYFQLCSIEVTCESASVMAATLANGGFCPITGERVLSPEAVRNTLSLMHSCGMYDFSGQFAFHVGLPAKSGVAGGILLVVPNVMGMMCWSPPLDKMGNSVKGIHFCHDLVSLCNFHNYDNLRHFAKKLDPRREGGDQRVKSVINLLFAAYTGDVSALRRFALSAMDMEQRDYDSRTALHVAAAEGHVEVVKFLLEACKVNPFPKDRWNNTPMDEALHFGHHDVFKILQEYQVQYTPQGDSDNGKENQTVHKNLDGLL
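hKGA; 45 mM KH2PO4 pH 8.2 + 0.02% Tween-20; cpd via pin tool; 1 mM Gln soln; GluOx/HRP/Amplex Red; RT 30 min; fluor. t0 & final.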
TrxR1 substrate: substrates of rat thioredoxin reductase 1 | purified TrxR1 substrate turnover, NADPH consumption readout | Potency, µM (series often up to 114 µM), inactives show at the highest dose activity change, negative = substrate turnover | 0.01% of 390,000 active | AID 588456; note: nearly all actives have a fitted effect of over 50% in size
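Rat TrxR1, dispensed at 90 nM, was prereduced with 400 uM NADPH (final) for 5 min at ~22 deg C, then incubated with compound 15 min before 400 uM selenite. A first-read NADPH fluorescence drop versus no-compound background flagged substrates.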
mIDH1 inhibitor: inhibitors of human mutant IDH1 R132H | IDH1-R132H enzyme, NADPH consumption, diaphorase/resazurin fluorescence | Potency, µM (top dose mostly 76.6 µM), inactives show at the highest dose activity change, negative = inhibition, most hits filed as inhibitors | 0.093% of 390,000 active | O75874; note: nearly all actives have a fitted effect of over 65% in size
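IDH1-R132H (0.5 ug/mL) preincubated 30 min with compound, then NADPH (0.016 mM) and alpha-KG (2 mM) added; 80 min at RT, pH 7.5. Remaining NADPH coupled via diaphorase/resazurin to fluorescence (540/590 nm); concentration-response curves normalized to no-enzyme control.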
rTrxR1 inhibitor: rat TrxR1 inhibition | O89049 | recombinant rTrxR1, NADPH fluorescence consumption, selenite substrate | Potency, µM (series often up to 114 µM), for the others: at the top dose activity change, negative = inhibition, hits mostly inhibitors | 1% of 390,000 active | AID 588453; note: nearly all actives have a fitted effect of over 65% in size
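Rat TrxR1 (90 nM in the dispensed reagent) was pre-reduced with 400 uM NADPH for 5 min at room temperature, then incubated with compound for 15 min. After 400 uM selenite was added, NADPH fluorescence (Ex 340/Em 450 nm) was followed for 8 min.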
An asterisk follows results filed as active; ? = inconclusive; . = no result given; [ ] = remark or other dose. Calls come from the whole dose curve; as a rule, active = well fitted curve in the direction sought with a large enough effect; inconclusive = small, poorly fitted or top-dose-only effect, or another doubt; inactive = no such curve, though single readings can be large; an effect the other way counts as inactive or inconclusive. % is set by controls: 0 for no effect and ±100 for the full control effect; potency is the fitted concentration of half-maximal effect.

SMILES | GLS inh | TrxR1 substrate | mIDH1 inhibitor | rTrxR1 inhibitor
CCOc1cc(/C=C2\C(=O)ON=C2c2ccccc2)ccc1OC | 12.7% | 1.1% | -16.4% | 17.8µM*
O=c1[nH]c(=O)n(C2OC(CO)C(O)C2O)c2c1CCCC2 (stereo not drawn) | 1.6% | . | . | .
CCOc1cc(NS(=O)(=O)c2ccccc2)c(OCC)cc1NC(=O)c1ccco1 | 32.2% | -2.1% | 7.8% | 70.8µM*
O=C1C=C(Nc2ccc(O)cc2)C(=O)c2ccccc21 | ? | 5.3% | 9.2% | 5.1%
NS(=O)(=O)c1ccc(-c2ccc(/C=C3\SC(=S)N(C4CCS(=O)(=O)C4)C3=O)o2)cc1 (stereo not drawn) | -3.3% | -6.0% | -3.9% | -13.2%
O=[N+]([O-])c1cc(-c2ncccn2)c([N+](=O)[O-])s1 | 21.8% | -16.5% | 27.5% | 2µM*
O=S(=O)(Nc1ccc(O)c2ccccc12)c1cccs1 | 11.2µM* | 1.5%[57.1 µM] | 21.9% | ?
O=C(CCl)c1cc2c3c(c1)CC(=O)N3CCC2 | 2.9% | -11.3% | 7.1% | 89.1µM*
O=C1ON=C(c2ccc([N+](=O)[O-])cc2)/C1=C/c1ccccc1O | -14.1% | 3.9% | 0.1% | 17.8µM*
CC(=O)C(=Cc1ccc(Cl)cc1)C(=O)c1ccccc1 | -28.4% | . | . | .
Cc1ccccc1NC(=O)CSc1n[nH]c(-c2ccco2)n1 | -16.4% | -7.3% | 0.2% | -7.0%
CC(C)(C)c1cc(-c2csc(Nc3ccccc3)[n+]2Cc2ccc(C(=O)O)cc2)cc(C(C)(C)C)c1O | -15.4% | -5.8% | 36.9µM* | -6.4%
O=C(Nc1cccc([N+](=O)[O-])c1)NC1CCCCCCC1 | -5.3% | 6.0% | 23.6% | 14.6%
O=c1oc2ccccc2c(N2CCCCC2)c1CN1CCCC1 | 13.3% | 3.6% | 2.4% | 4.8%
CCCc1nnc(SCc2cc(=O)c3c(C)cc(C)cc3[nH]2)n1C | -0.8% | 0.9%[57.1 µM] | 15.0% | 11.3%[57.1 µM]
CC1(C)Cc2c(C#N)c(OCC(=O)c3ccc(Cl)cc3)nc(-c3ccoc3)c2CO1 | 1.2% | 3.1% | -4.2% | -25.3%
COc1ccc(-c2nc(CS(=O)CC(=O)NC3CCCCCC3)c(C)o2)cc1 (stereo not drawn) | 0.0% | 2.8% | -5.0% | ?
O=C1CCCC2=C1C(c1ccco1)Nc1ccc3ccccc3c12 (stereo not drawn) | 11.2µM* | 27.2% | 10.0% | 39.8µM*
CN(C)CCCN(C(=O)c1ccc([N+](=O)[O-])o1)c1nc2cc3c(cc2s1)OCO3 | 13.1% | -6.6% | 16.5% | 50.1µM*
COCCCN1C(=O)c2[nH]nc(-c3cc(C)cc(C)c3O)c2C1c1ccc(O)c(OC)c1 (stereo not drawn) | 15.4% | -3.3% | 3.2% | 10.8%
O=C1CCCC2=C1C(c1ccc(O)c(O)c1)Nc1ccc3ccccc3c12 (stereo not drawn) | ? | 11.5% | 5.3% | ?
C/C(=N\Nc1ccc(Cl)c(C(=O)O)c1)c1cccs1 | ? | -3.4% | 0.0% | 14.1%
CC(C)CS(=O)(=O)c1oc(-c2ccc(F)cc2)nc1S(=O)(=O)c1ccccc1 | 1.5% | 3.9% | 0.3% | 0.316µM*
CCc1cccc(CC)c1NC(=S)NCCc1ccc(O)c(O)c1 | ? | -8.5% | -0.8% | 6.31µM*
CCOC(=O)C1=C(C)NC(C)=C(C(=O)OCC)C1c1ccco1 | 15.1% | -12.2% | -1.3% | -3.4%
SMILES | GLS inh | TrxR1 substrate | mIDH1 inhibitor | rTrxR1 inhibitor
O=S(=O)(NCc1ccccc1)c1ccc(S(=O)(=O)NCC2CCCO2)cc1 (stereo not drawn) | 0.0% | -5.3%[57.1 µM] | 0.4% | 1.41µM*
Cc1cccc(Nc2nc(N)c([N+](=O)[O-])c(NCc3ccco3)n2)c1 | 1.1% | -0.5%[57.1 µM] | -27.1% | -3.5%[57.1 µM]
CCOC(=O)C(=Cc1ccc(Br)cc1)C(=O)OCC | 4.6% | -1.4% | -0.9% | 25.1µM*
O=c1oc2ccccc2c(N2CCCCC2)c1CN1CCCCC1 | 5.8% | -0.3% | 0.3% | 25.1µM*
CCCCC(=O)/C=C/n1c(=S)oc2ccccc21 | -6.3% | -5.3% | 0.0% | 2.24µM*
CCOC(=O)CN1C(=O)S/C(=C/c2ccc(N3CCCCC3)o2)C1=O | -13.5% | 0.2% | 10.1% | 50.1µM*
COC(=O)c1ccc(/C=C(\C#N)C(=O)NC(C)c2ccccc2)cc1 (stereo not drawn) | 0.8% | -16.7% | -9.6% | 22.4µM*
Cc1ccc(CN2[C@H](C)[C@H](c3ccccc3)OCCS2(=O)=O)cc1 | . | -7.4% | . | 1.3%
O=C(CCS(=O)(=O)c1cc(Br)cc2c1N(C(=O)C1CC1)CC2)N1CCN(c2ccccc2)CC1 | -13.5% | -10.5% | 3.4% | -30.4%
CCc1ccc(-c2nc(CS(=O)CC(=O)NC3CCCCCC3)c(C)o2)cc1 (stereo not drawn) | -6.9% | 0.3% | 7.5% | 20µM*
O=C(O)C1=CCC=CC1C(=O)O (stereo not drawn) | 11.2µM* | . | 8.6% | .
OCC1OC(OC2C(CO)OC(OC3C(CO)OC(O)C(O)C3O)C(O)C2O)C(O)C(O)C1O (stereo not drawn) | 0.4% | . | . | .
CCC(C)S(=O)(=O)c1oc(-c2cccs2)nc1S(=O)(=O)c1ccccc1 (stereo not drawn) | -4.7% | 15.9% | 7.7% | 0.708µM*
CC(=O)c1cnc(N(C)C)s1 | 1.4% | -10.3% | -1.2% | -2.0%
C/C=C\C=C/C(=O)Nc1cccc(C2=NOC3(C2)C[C@@H](C(N)=O)N(C(=O)COc2ccc(Cl)cc2)C3)c1 (stereo partly drawn) | ? | -3.5% | 10.0% | 5.62µM*
CCCCCCC[n+]1ccc(/C=C/c2c[nH]c3ccccc23)c2ccccc21 | . | 0.7% | . | ?
Cc1ccccc1CC1(CO)CCCN(C(=O)c2ccoc2)C1 (stereo not drawn) | -5.0% | . | 8.1% | .
CCOC(=O)c1c(-c2ccc(C)o2)csc1NC(=O)CN1CCCCC1 | 2.1% | 8.9%[57.1 µM] | -1.0% | -59.0%
O=C(/C=C/c1cccc(Cl)c1)c1ccc([N+](=O)[O-])o1 | 22.0% | -2.4% | ? | 1.58µM*
Cc1ccccc1C(=O)NC(=S)Nc1ccccc1C(=O)O | 23.1% | 1.0%[57.1 µM] | 5.3% | 1.5%[57.1 µM]
CCOC(=O)c1cc(OC(=O)c2cccs2)n(-c2ccccc2)n1 | 16.5% | 3.9% | 1.0% | 22.4µM*
O=C(NCc1ccco1)C(c1ccccc1)N(C(=O)Cc1cccs1)c1ccccc1 (stereo not drawn) | 12.7% | -1.0% | -16.0% | -2.2%[57.1 µM]
CCN1CCC2(CC1)N=C(c1ccc(F)cc1)C(=S)N2C(=O)c1ccc(C(C)(C)C)cc1 | 5.5% | 3.6%[57.1 µM] | 0.5% | -22.8%[57.1 µM]
Cc1oc(-c2ccccc2F)nc1CS(=O)CC(=O)NC(C)C (stereo not drawn) | -1.4% | 0.7% | 26.8% | 39.8µM*
Cc1ccc(Cn2c(=O)n(-c3ccc(C)c(C)c3)c(=O)c3c(C)c(C)sc32)cc1 | -1.4% | 5.9% | 18.7% | 12.2%
CC(C)(C)n1ncc2c(=O)n(Cc3cccc(OC(F)F)c3)cnc21 | . | -4.4% | . | 14.6%
O=C(CCN1CCC(c2ccc(Cl)s2)=N1)c1ccc(Cl)s1 | -2.1% | 2.1% | -1.4% | 2.82µM*
CCS(=O)(=O)c1ccc(O)c(NC(=O)/C=C/c2ccccc2)c1 | 1.0% | -6.0% | 2.5% | 11.7%[57.1 µM]
Cc1ccc(CNC(=O)CC(C)S(=O)(=O)c2ccc3c(c2)NC(=O)CS3)o1 (stereo not drawn) | 4.2% | 2.7% | 1.4% | 15.8µM*
